Assay outcomes: PubChem BioAssay, several laboratories
Rows were chosen to be rich in hits. Some 21% of all compounds tested hit in one or more screens of this group.
MRP1 act: H69AR viability gain despite doxorubicin, primary screen, MRP-1 activator project, H69AR cells, CellTiter-Glo | viability rescue | viability increase, % at 10 µM | actives 0.61% (n = 140,000);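 active = viability gain under doxorubicin at or above a set limit, the compound median plus 3 SD, cut at about 4.7% in these data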;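 note: MRP-1 overexpressing cells given doxorubicin 25 µM after compound pretreatment; 18-22 h compound pretreatment then 72 h with doxorubicin before readout; 0% = doxorubicin-only wells and 100% = vehicle-treated cells without doxorubicin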
CYP2C9 inhib: blockers of cytochrome P450 2C9 activity – biochemical, luminescence, ADME assay, primary screen. actives 20% (n = 96,000). CYP2C9 Supersomes, luciferin-H conversion. inhibition, % at 5 µM. P11712;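 active = blocking of liver enzyme CYP2C9 beyond about 50% at 5 µM, limit read from the data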
CYP2C9 activ: human CYP2C9 activators, primary screen, biochemical, luminescence; Cytochrome P450 2C9 (Homo sapiens), P11712; recombinant CYP2C9, luciferin-H conversion; active compounds read high; factor 1 = untreated enzyme, 0 = blocked; activation factor at 5 µM; actives 1.4% (n = 96,000); AID 1024, 2008;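 active = activation factor of 2 or more for CYP2C9 at a 5 µM dose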;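 note: 0 = sulfaphenazole-blocked wells and 1 = vehicle-only wells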
CYP2C19 inhib: blockers of cytochrome P450 2C19 activity – biochemical, luminescence, ADME assay, primary screen; P33261; CYP2C19 Supersomes, luciferin-H EGE luminescence, 30 min; inhibition, % at 5 µM; actives 21% (n = 96,000);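 active = CYP2C19 inhibition above a set limit at 5 µM in the primary screen, cut at about 50% in these data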;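 note: plate controls were negative control wells for no effect and 2.5 mM tranylcypromine positive control for full effect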
Target sequence (P33261 whole entry, looked up): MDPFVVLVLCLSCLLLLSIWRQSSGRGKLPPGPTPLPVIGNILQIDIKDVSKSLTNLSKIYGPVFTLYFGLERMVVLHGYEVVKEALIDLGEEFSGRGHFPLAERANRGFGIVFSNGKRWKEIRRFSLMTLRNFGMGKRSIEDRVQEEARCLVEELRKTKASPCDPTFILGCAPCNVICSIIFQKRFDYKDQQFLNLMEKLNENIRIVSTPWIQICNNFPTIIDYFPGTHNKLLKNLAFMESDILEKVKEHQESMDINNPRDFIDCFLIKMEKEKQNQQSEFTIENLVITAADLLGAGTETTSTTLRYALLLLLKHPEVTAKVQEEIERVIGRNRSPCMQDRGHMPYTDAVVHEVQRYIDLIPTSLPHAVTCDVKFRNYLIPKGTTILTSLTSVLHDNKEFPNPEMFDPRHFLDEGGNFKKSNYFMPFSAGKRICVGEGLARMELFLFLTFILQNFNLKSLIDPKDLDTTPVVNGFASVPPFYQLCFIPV
MRP resist rev: reversal of MRP1-mediated doxorubicin resistance, primary screen, H69AR cells, doxorubicin co-treatment. H69AR cells + 2 uM doxorubicin, CellTiter-Glo, 72 h. differential viability (reversal), % at 10 µM. actives 0.04% (n = 85,000). AID 602, 2007;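 active = viability drop by adding the cancer drug above about 55%, with treated viability meeting a 40% cutoff, limit read from the data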;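 note: viability without doxorubicin minus viability with 2 µM doxorubicin for each compound; larger differential means the compound sensitizes cells more to doxorubicin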
CYP2C19 act: human CYP2C19 activators, primary screen, biochemical, luminescence; activation factor at 5 µM; Cytochrome P450 2C19 (Homo sapiens), P33261; recombinant CYP2C19, luciferin-H EGE luminescence; active compounds read high; 0 = fully inhibited enzyme, 1 = untreated enzyme; 96,000 tested, under 10 active;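 active = activation factor of at least 2 at 5 µM in the primary screen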;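 note: 0 = wells with 2.5 mM tranylcypromine and 1 = vehicle-only wells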
An asterisk follows results filed as active; . = no result given.

SMILES	MRP1 act	CYP2C9 inhib	CYP2C9 activ	CYP2C19 inhib	MRP resist rev	CYP2C19 act
O=C(Nc1ncn[nH]1)c1c(Cl)ccc(Cl)c1Cl	0	-37	1.4	88*	-1	0.1
CC(=O)Nc1ccc(-c2nc3c(C)cccc3[nH]2)cc1	-1	8	0.9	15	-5	0.8
Cc1ccc(-n2nnnc2-c2cnc(N3CCCC3)nc2C(F)(F)F)cc1	-2	76*	0.2	87*	.	0.1
Cn1nnnc1SCCNCc1cccc2ccccc12	-1	15	0.8	86*	9	0.1
Cc1c(-c2ccccc2)[n+](=O)c(-c2ccco2)c(C)n1[O-]	-2	-4	1	87*	1	0.1
CC1(C)NC(=O)N(CC(O)COc2ccccc2C(=O)N2CCCCC2)C1=O (stereo unspecified)	-1	17	0.8	14	-10	0.9
CC(C)C(NC(=O)c1ccccc1NC(=O)c1ccco1)C(=O)O (stereo unspecified)	-1	-2	1	8	5	0.9
COc1ccc(-c2nc3cnccn3c2Nc2ccc(C)cc2)cc1	-1	80*	0.2	75*	2	0.2
COc1cccc(C2C(C#N)=C(N)OC(C(C)(C)C)=C2C#N)c1 (stereo unspecified)	-1	94*	0.1	85*	5	0.2
CCC(c1nnnn1Cc1cccs1)N1CCN(c2nc3ccccc3s2)CC1 (stereo unspecified)	-1	42	0.6	41	-6	0.6
Cc1ccc(C(=O)c2cn[nH]c2-c2cc(Cl)ccc2O)cc1	-2	80*	0.2	96*	-7	0
O=c1c2ccccc2c(-c2ccccc2)nn1Cc1ccc(Cl)cc1	4	58*	0.4	66*	.	0.3
COc1ccccc1/C=C/C(=O)NC(=S)N(C)C1CCCCC1	1	-164	2.6*	14	.	0.9
O=C(Nc1ccc(N2CCCC2)c(S(=O)(=O)Nc2cccc(C(F)(F)F)c2)c1)c1cccs1	-2	.	.	.	.	.
Cc1csc(Sc2ccc([N+](=O)[O-])cc2C(=O)OCC(=O)NC2CCCC(C)C2C)n1 (stereo unspecified)	-1	50*	0.5	58*	-4	0.4
Cc1ccc2[nH]c(=O)c(CN(Cc3cccs3)Cc3nnnn3CC3CCCO3)cc2c1 (stereo unspecified)	-4	0	1	12	15	0.9
Cc1cccc2cc(C(c3nnnn3CC3CCCO3)N3CCc4ccccc4C3)c(=O)[nH]c12 (stereo unspecified)	-3	60*	0.4	47	4	0.5
O=C(CCCn1c(SCC(=O)NCC2CCCO2)nc2ccccc2c1=O)NCC1CCCO1 (stereo unspecified)	-1	44	0.6	24	22	0.8
CC(=O)Nc1ccc2nc(SCC(=O)Nc3ccc(N4CCOCC4)c(Cl)c3)sc2c1	-1	76*	0.2	45	.	0.6
CCOc1ccccc1NC(=O)CN(c1ccc(C)cc1)S(=O)(=O)c1c(C)n[nH]c1C	0	95*	0.1	73*	-24	0.3
Cc1nc2ncnn2c(N2CCC(C(=O)NC3CCCC3)CC2)c1Cc1ccccc1	-2	60*	0.4	66*	29	0.3
Cn1c(C(=O)NCCCN2CCN(c3ccccc3F)CC2)cc2c(=O)n(C)c3ccccc3c21	-6	50*	0.5	66*	-9	0.3
COCCN1CC(O)=C(c2nc3ccccc3c(=O)[nH]2)C1=N	1	.	.	.	-5	.
COc1ccc(CNC(=O)COc2ccc([N+](=O)[O-])cc2)cc1	-2	29	0.7	28	.	0.7
CN1CCN(C(=O)c2ccc(Cl)c(S(=O)(=O)N3CCCCC3)c2)CC1	-2	11	0.9	24	7	0.8
SMILES	MRP1 act	CYP2C9 inhib	CYP2C9 activ	CYP2C19 inhib	MRP resist rev	CYP2C19 act
CC(C)(C)C1CCC2(CC1)Nc1cccc3cccc(c13)N2	-3	80*	0.2	96*	-1	0
CCCc1cc(Nc2c(C)n(C)n(-c3ccccc3)c2=O)n2c(nc3ccccc32)c1C#N	-4	62*	0.4	6	40	0.9
CCn1c(COc2ccccc2)nnc1SCC(=O)C(C)(C)C	0	27	0.7	23	1	0.8
COc1ccc(Cn2c(CCC(=O)Nc3ccc(C)c(C)c3)nc3cccnc32)cc1	-1	98*	0	64*	-11	0.4
Cc1cc(NC(=O)c2cccs2)n(-c2ccccc2)n1	-1	36	0.6	70*	3	0.3
CCOC(=O)C1CCCN(C(=O)COc2ccccc2O)C1 (stereo unspecified)	1	16	0.8	35	17	0.7
CC(C)C(=O)Nc1ccccc1N1CCN(S(C)(=O)=O)CC1	-1	6	0.9	18	-13	0.8
O=C(Cc1ccccc1)Nc1cccc(N2CCCC2)c1	-2	77*	0.2	26	3	0.7
COc1cccc(NS(=O)(=O)c2ccc(Br)s2)c1	-3	84*	0.2	100*	.	0
CC1(C)NC(=O)N(CC(=O)O)C1=O	-1	-10	1.1	7	.	0.9
CC(C)Cc1nnc(NC(=O)CCC(=O)N2CCN(c3ccccn3)CC2)s1	0	11	0.9	2	8	1
Cc1nn(C)c(C(=O)Nc2ccc(Cn3cccn3)cc2)c1[N+](=O)[O-]	0	40	0.6	18	.	0.8
C=CCc1cccc(C=Nc2cc(Br)ccc2O)c1O	-5	.	.	.	.	.
Cc1noc(C)c1CSCC(=O)N1CCN(c2ccc([N+](=O)[O-])cc2)CC1	-3	10	0.9	-4	-3	1
CCOC(=O)N1CCN(S(=O)(=O)c2cc(Br)cnc2N)CC1	-2	94*	0.1	95*	-5	0.1
NC(=O)C1(N2CCCCC2)CCN(C(=S)Nc2cccc(Cl)c2)CC1	-3	.	.	.	.	.
O=S(=O)(c1ccc(Cl)s1)N1CCN(C/C=C/c2ccccc2)CC1	0	80*	0.2	78*	2	0.2
CCCOc1ccc2oc(=O)c3c(c2c1)CCCN3C(=O)CN1CCN(C(=O)c2ccco2)CC1	-4	.	.	.	-20	.
COc1ccc(C2(C(=O)NCCCN(C)C)CCOCC2)cc1	0	-6	1.1	-30	.	1.3
O=C(NC1CCCCCCC1)c1ccco1	-2	7	0.9	14	15	0.9
O=C(O)c1ccccc1C(=O)OCc1ccccc1	-2	-8	1.1	-2	17	1
